This note sets out measurements from PubChem BioAssay (NCATS).

Common to all, as to assay: qHTS profiling for inhibitors of Plasmodium falciparum proliferation (AID 504749); also: nearly all actives have a fitted effect of over 60% in size
Conditions in all cases: P. falciparum in erythrocytes, SYBR Green DNA, 72 h; series mostly up to 28.7 µM
On the technique in general: qHTS replaces the single test concentration by a dilution series.

In one assay the test system is CP291. Put shortly: (§1)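 SYBR Green fluorescence (ex 485 nm, em 535 nm) reports parasite DNA after 72 h compound exposure of infected red cells at 0.3% parasitemia, 2.5% hematocrit; signal normalized to 0.29 uM artemisinin and vehicle wells.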
Another assay has as its system CP297. The essentials:
as §1

Another assay has as its system CP305. Put shortly:
as §1

In a further assay the test system is CP315. The essentials: as §1
For a further assay, the system named is CP325. Put shortly:
as §1

In another assay the test system is CP329. Put shortly:
as §1

The next assay deals with CP335. Put shortly: as §1
The test system of the next assay is DFO2036. The essentials:
as §1

Another assay concerns DIV14. Put shortly:
as §1

The next assay has as its system DIV17. The essentials:
as §1

In a further assay the test system is Dd2. The essentials:
as §1

A further assay has as its system ECU. The essentials:
as §1

Another assay relates to FAB9. Put shortly:
as §1

A further assay has as its system GB4. The essentials: as §1
A further assay concerns HB3. The essentials:
as §1

In a further assay the test system is JCK. Put shortly:
as §1

The subject of another assay is N140. The essentials: as §1
A further assay deals with P93_24. The essentials:
as §1

The test system of the next assay is DIV30. Put shortly: as §1
The next assay relates to ICS. The essentials: as §1

Results filed as inconclusive are left out. Activity calls are given as the source filed them. Calls follow the shape of the dose curve; as a rule, active = well fitted inhibition curve with a large enough effect; inconclusive = small, poorly fitted or top-dose-only effect; inactive = flat fitted curve, though single readings scatter.
Potency is read from the fitted curve at half-maximal effect.

Regarding `C[C@H]1C[C@H]2[C@@H]3CCC4=CC(=O)C=C[C@]4(C)[C@@]3(Cl)[C@@H](O)C[C@]2(C)[C@@]1(O)C(=O)CO`, the Potency result with CP291, in the assay with CP297, in the assay on CP305, in the assay on CP315, with CP325 and in the assay on CP329 was “inactive” throughout. The Potency result in the assay on CP335, with DFO2036, in the assay with DIV14, in the assay on DIV17, in the assay with Dd2 and in the assay on ECU was “inactive” each time. Besides, the Potency result with FAB9, in the assay on GB4, with HB3, in the assay on JCK, in the assay on N140 and in the assay with P93_24 was “inactive” in each case.

`CN(C)/N=N/c1nc[nH]c1C(N)=O`: the Potency entry in the assay on CP291, in the assay with CP297, in the assay with CP305, in the assay with CP315, in the assay on CP325 and in the assay on CP329 was “inactive” throughout. The Potency entry in the assay on DFO2036, in the assay with DIV14, with DIV17, with DIV30, with Dd2 and in the assay with ECU was “inactive” each time. Moreover, the Potency entry in the assay with FAB9, in the assay with GB4, in the assay with HB3, with ICS, in the assay with JCK and with N140 was “inactive” in each case. The Potency entry in the assay on P93_24 was “inactive”.

In the case of `CC(=O)c1ccc2c(c1)N(CCCN1CCC(CCO)CC1)c1ccccc1S2`, the Potency result in the assay on CP291, with CP297, in the assay with CP305, in the assay on CP315, in the assay on CP325 and in the assay with CP329 was “inactive” each time. The Potency result in the assay with DFO2036, in the assay on DIV30, with ECU, in the assay on FAB9, with HB3 and in the assay with JCK was “inactive” each time. For the same compound, the Potency result with N140 was “inactive”.

As to `COc1ccc(C2C(=O)c3ccccc3C2=O)cc1`, the Potency result in the assay with CP291, with CP297, in the assay on CP305, in the assay with CP315, in the assay on CP325 and with CP329 was “inactive” in each case. The Potency entry with CP335, in the assay on DFO2036, in the assay on DIV17, in the assay on DIV30, in the assay on Dd2 and in the assay with ECU was “inactive” throughout. The Potency result with FAB9, in the assay with GB4, in the assay with HB3, in the assay on ICS, in the assay with JCK and with N140 was “inactive” in each case. The Potency entry in the assay with P93_24 is “inactive”.

Take `CC/C(=C(/CC)c1ccc(O)cc1)c1ccc(O)cc1`: the Potency entry with CP291, in the assay on CP297, in the assay with CP305, with CP315, in the assay with CP325 and in the assay on CP329 was “inactive” each time. Further, the Potency entry in the assay with DFO2036, in the assay on DIV17, in the assay on DIV30, in the assay with Dd2, in the assay with ECU and in the assay with FAB9 was “inactive” each time. Further, the Potency entry in the assay with HB3, in the assay with JCK, in the assay with N140 and with P93_24 was “inactive” in each case.

For the compound `CN(C(=O)CN(CCO)CC(=O)N(C)C(C)(C)Cc1ccccc1)C(C)(C)Cc1ccccc1`, the Potency entry in the assay on CP291, in the assay with CP297, in the assay on CP305, in the assay on CP315, in the assay on CP325 and in the assay with CP329 was “inactive” in each case. Also, the Potency entry in the assay on DFO2036, in the assay on DIV30, with Dd2, in the assay on ECU, with FAB9 and in the assay with HB3 was “inactive” in each case. The Potency entry in the assay on JCK and with P93_24 was “inactive” each time.

`CCOC(=O)/C=C(C)/C=C/C=C(C)/C=C/c1c(C)cc(OC)c(C)c1C`: the Potency entry in the assay on CP291, in the assay on CP297, in the assay on CP305, in the assay with CP315, in the assay with CP325 and in the assay with CP329 was “inactive” in each case. Moreover, the Potency result in the assay with DIV14, with DIV30, in the assay with FAB9, in the assay on GB4 and in the assay with JCK was “inactive” each time.

Take `O=C1OC(c2ccc(O)cc2)(c2ccc(O)cc2)c2ccccc21`: the Potency result with CP291, in the assay with CP297, with CP305, in the assay with CP315, in the assay on CP325 and in the assay with CP329 was “inactive” in each case. The Potency result in the assay on CP335, in the assay on DFO2036, in the assay on DIV14, in the assay on DIV17, in the assay on Dd2 and in the assay on FAB9 was “inactive” in each case. Further, the Potency result with GB4, in the assay with HB3, in the assay on ICS and in the assay with JCK was “inactive” in each case.

As for `CN1C2CCC1CC(OC(=O)c1c[nH]c3ccccc13)C2` (stereo not drawn), the Potency result in the assay with CP291, with CP297, in the assay on CP305, in the assay with CP315, in the assay on CP325 and with CP329 was “inactive” throughout. In addition, the Potency result in the assay with CP335, in the assay on DFO2036, in the assay with DIV17, in the assay on DIV30, in the assay with Dd2 and in the assay on ECU was “inactive” throughout. In addition, the Potency entry in the assay with FAB9, in the assay with GB4, in the assay with HB3, in the assay on ICS, with JCK and in the assay with N140 was “inactive” in each case. Moreover, the Potency entry in the assay with P93_24 is “inactive”.

Regarding `Oc1ccc(Cl)c2cccnc12`, the Potency entry with CP291, in the assay on CP297, in the assay with CP305, in the assay with CP315, with CP325 and in the assay with CP329 was “inactive” in each case. Besides, the Potency entry in the assay with DFO2036, in the assay with DIV14, in the assay with DIV17, with DIV30, in the assay with ECU and in the assay with FAB9 was “inactive” in each case. Moreover, the Potency result with JCK, in the assay on N140 and in the assay on P93_24 was “inactive” in each case. Also, the Potency in the assay on ICS is 11.2 µM (active).

For the compound `COc1cc2c(cc1OC)C(=O)C(CC1CCN(Cc3ccccc3)CC1)C2` (stereo not drawn), the Potency entry in the assay with CP291, with CP297, with CP305, in the assay with CP315, with CP325 and in the assay on CP329 was “inactive” in each case. Besides, the Potency entry in the assay on CP335, in the assay on DFO2036, in the assay on DIV30, with ECU, with FAB9 and in the assay with HB3 was “inactive” in each case. Further, the Potency entry in the assay with JCK, in the assay on N140 and in the assay on P93_24 was “inactive” in each case. Moreover, the Potency with DIV14 was 10.7 µM (active); with Dd2, 8.91 µM (active).
